# Experimental data taken from the supplement of paper PMC6555819.
# System: LXRb homodimer (NR concentration 270 nM)
# Assay: PBM binding z-score (relative to random genomic background probes); higher = stronger binding; sequences stand for … in GC…GCGATTGACAGCGTAGAATGAAGG
# How it was run: (§1)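 The probes on custom Agilent 4×180K protein-binding microarrays were double-stranded, with 34-nt variable regions bearing direct-repeat seeds, single-nucleotide variants, half-site ablations and random human genomic background sequences. Incubation lasted 1 h with ligand-free nuclear receptor dimers in PBS pH 7.4, 2% milk, 0.02% Triton X-100, 1 mM DTT, 0.2 mg/mL BSA and 0.4 mg/ml salmon testes DNA. Antibodies against each partner (one per run) detected bound dimers, and fluorescence scans were regression-normalized. Binding z-scores take the random background probes as reference.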
row,Sequence,PBM binding z-score
1,CGTCCAAGGTCGTAGGAGGTCAGTGAAGACAGAT,-0.833
2,TCTGCTAGGTCAACGATGATCAGCTAATCTGCTA,-0.366
3,TCAAATAGGTAAAGGTGAAAGTCGAACGATATGA,0.00812
4,TCTATTAGTTGATTAGGGCAACTGAAACAGCGGA,0.522
5,AGAATGAGGTAATACGTAGATCAGGGAAGAAAGT,-0.209
6,ACTATTAGTTGACTTAGGACAACCGATACGACGC,0.989
7,AGTCAAAGTTCAGGACGAAGTAACGTAAAGCACG,0.274
8,TCTTGTAGATCAAGGGTTAAGAAAGCCGAAGCCT,-0.606
9,CGAACTAGGTCGGAACAGGACAGTGAAGGATGAT,-1
10,AGAACGAGGGCAATAAGTTGATAGCACGGGTGGC,-0.518
11,AGAACGATGGCACGCTGAGTTGATAGCAGAGTAG,-1.06
12,GATACAGGGTCAGCTAGAGGACAGAGTATGGAAA,-0.241
13,TCATATAGGTAAATGCTAGGTGAAAGTGCGATCT,0.24
14,GCTAGTTGGTCAGTAAAAGGTCAGACACCGGTCG,0.106
15,AGAATGAGGTTACCAAACATCAGGGAAACGCTTG,-0.323
16,ACTCGGAAGACAAAGGTCAGAGCTACGCCAGTGA,0.387
17,ACAGACAGGTTAGTGAAGGTAACTCAGCTGGACG,-0.3
18,TCTATTAGTTGACTAGGGCAACCGAAACAGCGGA,0.447
19,ACTAGCAGGCCAAGTTTGGGTCACTTAAACAAAG,-0.362
20,CCTACTGGGCCACGAAAGCTCATTGATTCAGTGA,-0.95

row,Sequence,PBM binding z-score
1,ACTAGCAGGCCAGGTTTGGGTCACTCAAACAAAG,-0.651
2,TAGCCTACGTCAGATCGGGCCAGTATACGCTATA,-0.669
3,TAGCCTAGGTCATTCAGGGGCCAGTTTAGAAAGC,0.887
4,CTCGAAAGGTCGTGCTCACGTGAGTATACCAAAC,0.397
5,GCTCGGAGGACAAGGTCAGAGCATTGTCCGTAGA,-0.84
6,TAGCCTAGGTCAGATCGGGCAAGTATACGCTATA,-0.322
7,CAAACTAGGTCAAGGTCATAGTCGGTTTGTGCCA,1.07
8,TTACCAAGGTGAAGGTCCTTGATCCCTCTGTAGA,-0.95
9,CGAACGAGGGCATGAGTTGACAGCAAATGCCGAT,-1.11
10,ATCGAAAGGTCGAACGTGAGTATACCCACCCGAA,1.01
11,TCTGCTAGGTCAGCTGGTCAGCTAACGAGCTGCC,-0.343
12,GATACAGGGTCAGCCAGAGGCCAGAGTATGGAAA,-0.975
13,GCTATTAGTTGAAAGGGCAACCCAATGATTCTCG,-0.181
14,GCGACTGGGGCATCAGCAGTTTACCATAACTTAA,-0.674
15,ATATGAAGGTTACATCCGGGTCATTCAGGCTATG,0.71
16,CGTCAAAGATCAACTAAGGTAACGTAAAGCACGC,-0.0274
17,AGATTGAGGTTAAGATCAGGGAAACAGAATACAT,0.34
18,GATACAGGGTCAAGGCCAGCGTACGCGTATTGAT,-0.187
19,AGTACGAGGGCACGCTGAGTTGATAGCAGAGTAG,-0.497
20,TGAATGAGGTTAAAGATCCGGGAACGTGGCGTCG,0.309

# System: PPARa:RXRa (NR concentration 270 nM, RXRa partner concentration 90 nM)
# Assay: as above
# How it was run: as §1
row,Sequence,PBM binding z-score
1,CGTCCAAGGTCGTAGGAGGTCAGTGAAGACAGAT,4.12
2,TCTGCTAGGTCAACGATGATCAGCTAATCTGCTA,3.32
3,TCAAATAGGTAAAGGTGAAAGTCGAACGATATGA,3.48
4,TCTATTAGTTGATTAGGGCAACTGAAACAGCGGA,0.782
5,AGAATGAGGTAATACGTAGATCAGGGAAGAAAGT,0.49
6,ACTATTAGTTGACTTAGGACAACCGATACGACGC,0.0286
7,AGTCAAAGTTCAGGACGAAGTAACGTAAAGCACG,3.3
8,TCTTGTAGATCAAGGGTTAAGAAAGCCGAAGCCT,3.12
9,CGAACTAGGTCGGAACAGGACAGTGAAGGATGAT,0.71
10,AGAACGAGGGCAATAAGTTGATAGCACGGGTGGC,1.24
11,AGAACGATGGCACGCTGAGTTGATAGCAGAGTAG,-0.687
12,GATACAGGGTCAGCTAGAGGACAGAGTATGGAAA,4.58
13,TCATATAGGTAAATGCTAGGTGAAAGTGCGATCT,1.87
14,GCTAGTTGGTCAGTAAAAGGTCAGACACCGGTCG,3.24
15,AGAATGAGGTTACCAAACATCAGGGAAACGCTTG,3.21
16,ACTCGGAAGACAAAGGTCAGAGCTACGCCAGTGA,4.48
17,ACAGACAGGTTAGTGAAGGTAACTCAGCTGGACG,0.259
18,TCTATTAGTTGACTAGGGCAACCGAAACAGCGGA,1.45
19,ACTAGCAGGCCAAGTTTGGGTCACTTAAACAAAG,1.52
20,CCTACTGGGCCACGAAAGCTCATTGATTCAGTGA,-0.132

row,Sequence,PBM binding z-score
1,ACTAGCAGGCCAGGTTTGGGTCACTCAAACAAAG,0.985
2,TAGCCTACGTCAGATCGGGCCAGTATACGCTATA,-0.78
3,TAGCCTAGGTCATTCAGGGGCCAGTTTAGAAAGC,3.8
4,CTCGAAAGGTCGTGCTCACGTGAGTATACCAAAC,5.07
5,GCTCGGAGGACAAGGTCAGAGCATTGTCCGTAGA,2.48
6,TAGCCTAGGTCAGATCGGGCAAGTATACGCTATA,1.74
7,CAAACTAGGTCAAGGTCATAGTCGGTTTGTGCCA,5.92
8,TTACCAAGGTGAAGGTCCTTGATCCCTCTGTAGA,1.87
9,CGAACGAGGGCATGAGTTGACAGCAAATGCCGAT,1.81
10,ATCGAAAGGTCGAACGTGAGTATACCCACCCGAA,4.39
11,TCTGCTAGGTCAGCTGGTCAGCTAACGAGCTGCC,1.95
12,GATACAGGGTCAGCCAGAGGCCAGAGTATGGAAA,4.69
13,GCTATTAGTTGAAAGGGCAACCCAATGATTCTCG,2.4
14,GCGACTGGGGCATCAGCAGTTTACCATAACTTAA,0.605
15,ATATGAAGGTTACATCCGGGTCATTCAGGCTATG,3.69
16,CGTCAAAGATCAACTAAGGTAACGTAAAGCACGC,1.19
17,AGATTGAGGTTAAGATCAGGGAAACAGAATACAT,3.45
18,GATACAGGGTCAAGGCCAGCGTACGCGTATTGAT,5.63
19,AGTACGAGGGCACGCTGAGTTGATAGCAGAGTAG,1.63
20,TGAATGAGGTTAAAGATCCGGGAACGTGGCGTCG,3.14
